Assay [1] can be described thus: Natriuretic polypeptide receptor (hNpr1) antagonism - Pilot counterscreen GloSensor control cell line (AID 1347045; calls by dose curve; also: potency is read from the fitted curve at half-maximal effect). The method in brief:
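The SNP-driven cGMP luminescence signal (50 uM, 20 min, room temperature) was measured in GloSensor HEK293 control cells. Compounds were tested as a LOPAC titration series and preincubated for 30-50 min.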

Assay [2] concerns the target Atrial natriuretic peptide receptor 2 (Homo sapiens) (UniProt P20594). The assay is described as follows: Natriuretic polypeptide receptor (hNpr2) antagonism - Pilot subtype selectivity assay (AID 1347050; calls by dose curve; also: potency is read from the fitted curve at half-maximal effect). The method in brief:
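Read-out: GloSensor luminescence (CCD imager), baseline vs post-stimulation. HEK293 cells expressing hNpr2; compounds pre-incubated 30-50 min at ambient temperature; hNppC 1 nM final, 20 min.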

Assay [3] is described as follows: NS1 protein of Zika virus - qHTS assay to identify small molecule inhibitors in human HEK 293 cells (AID 1347053). Also: nearly all actives have a fitted effect of over 55% in size. Also: potency is read from the fitted curve at half-maximal effect. The method in brief:
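Readout was TR-FRET using paired anti-NS1 antibodies after 24 h infection of HEK 293 cells with ZIKV MR766 (MOI = 0.5). Compound preceded virus by 1 h; reduced signal reflects lower NS1 expression.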

Assay [4] addresses T1, Tyrosine-protein phosphatase non-receptor type substrate 1 (Homo sapiens) + Leukocyte surface antigen CD47 (Homo sapiens) (UniProt P78324+Q08722). The assay is described as follows: CD47-SIRPalpha protein protein interaction - LANCE assay qHTS validation (AID 1347057; active = well fitted curve in the direction sought with a large enough effect in the signal ratio, with a control signal flat, not every such curve was filed as active; the % refers to the signal ratio; also: series mostly up to about 38 µM). The method in brief: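 Inhibition of soluble CD47/SIRPalpha ectodomain association by titrated compounds, measured as 665/615 nm time-resolved FRET ratio after sequential 30 min room-temperature incubations.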

The target in assay [5] is T1, Tyrosine-protein phosphatase non-receptor type substrate 1 (Homo sapiens) + Leukocyte surface antigen CD47 (Homo sapiens). As to the kind of experiment: CD47-SIRPalpha protein protein interaction - HTRF assay qHTS validation (AID 1347058; active = well fitted curve in the direction sought with a large enough effect in the signal ratio, not every such curve was filed as active; the % refers to the signal ratio; also: series mostly up to about 38 µM). The method in brief: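 Soluble extracellular domains (6His-CD47, Avi-tag-biotinylated SIRPalpha) in PBS pH 7.4 with 0.05% IGEPAL CA-630. Compounds were preincubated 30 min at RT with CD47 and anti-His-Eu, then SIRPalpha and SAV-XL665 were added. TR-FRET 665/615 ratio.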

Assay [6] shares this target. The assay is described as follows: CD47-SIRPalpha protein protein interaction - Alpha assay qHTS validation (AID 1347059). The method in brief: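 In PBS (pH 7.4) with 0.05% IGEPAL CA-630, compound is preincubated with biotin-Avi-SIRPalpha ectodomain before His-CD47 ectodomain and affinity beads are added. Light-protected room-temperature incubations; AlphaScreen readout.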

Assay [7] concerns the target Parathyroid hormone/parathyroid hormone-related peptide receptor (Homo sapiens) (UniProt Q03431). As to the kind of experiment: qHTS for PTHR1 Agonists: Optimization Screen against the NCGC LOPAC library (AID 1347079).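 Also: GloSensor cAMP luminescence in HEK-293 GP2 cells expressing human PTHR1 with IBMX.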 The method in brief: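 Signal increase flags agonism. GP2 cells, derived from HEK-293, express human PTHR1 and a GloSensor cAMP construct.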
A short description of assay [8]: qHTS of pediatric cancer cell lines to identify multiple opportunities for drug repurposing: Primary screen for TC32 cells (AID 1347089). Also: nearly all actives have a fitted effect of over 60% in size. Also: potency is read from the fitted curve at half-maximal effect. The method in brief: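 In the primary qHTS, MIPE compounds were tested at 11 concentrations (0.78 nM to 46 µM) and NPC compounds at 8 (0.59 nM to 46 µM) on TC32 cells for 48 h. CellTiter-Glo luminescence gave viability.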
The target of assay [9] is Atrial natriuretic peptide receptor 1 (Homo sapiens) (UniProt P16066). As to the kind of experiment: Natriuretic polypeptide receptor (hNpr1) antagonism - Pilot screen (AID 1347049; calls by dose curve;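 also: HEK293 cells with hNpr1 and GloSensor cGMP luciferase stimulated by 0.1 nM hNppA; agonist-evoked cGMP luminescence read 20 min after hNppA addition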; also: potency is read from the fitted curve at half-maximal effect). The method in brief:
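Cells expressing receptor plus cGMP biosensor are seeded and incubated overnight at 37C, then loaded with GloSensor reagent (2% final) at room temperature for 2 h. Library compounds go on for 30 min. A pre-read precedes agonist (hNppA, 0.1 nM final) and a 20-min readout.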

Assay [10] is described as follows: qHTS of pediatric cancer cell lines to identify multiple opportunities for drug repurposing: Primary screen for DAOY cells (AID 1347090). Also: nearly all actives have a fitted effect of over 55% in size. Also: potency is read from the fitted curve at half-maximal effect. The method in brief:
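Eight- or eleven-point concentration series, 48 h treatment at 37 degrees C in growth media; readout CellTiter-Glo luminescence. Potency and efficacy were taken from the concentration-response curves.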

Several values for one entry are separate records, joined by “and”; a condition that tells them apart may be missing. Equal entries are not always repeated. Results filed as inconclusive are left out. More than one record can exist for a structure, and the calls need not agree. Activity calls are given as the source filed them. Unless noted, calls follow the shape of the dose curve; as a rule, active = well fitted curve in the direction sought with a large enough effect; inconclusive = small, poorly fitted or top-dose-only effect, or another doubt; inactive = no such curve, though single readings can be large; an effect the other way counts as inactive or inconclusive.

T1 sequence (P78324 whole entry, looked up, the tested form may be a part): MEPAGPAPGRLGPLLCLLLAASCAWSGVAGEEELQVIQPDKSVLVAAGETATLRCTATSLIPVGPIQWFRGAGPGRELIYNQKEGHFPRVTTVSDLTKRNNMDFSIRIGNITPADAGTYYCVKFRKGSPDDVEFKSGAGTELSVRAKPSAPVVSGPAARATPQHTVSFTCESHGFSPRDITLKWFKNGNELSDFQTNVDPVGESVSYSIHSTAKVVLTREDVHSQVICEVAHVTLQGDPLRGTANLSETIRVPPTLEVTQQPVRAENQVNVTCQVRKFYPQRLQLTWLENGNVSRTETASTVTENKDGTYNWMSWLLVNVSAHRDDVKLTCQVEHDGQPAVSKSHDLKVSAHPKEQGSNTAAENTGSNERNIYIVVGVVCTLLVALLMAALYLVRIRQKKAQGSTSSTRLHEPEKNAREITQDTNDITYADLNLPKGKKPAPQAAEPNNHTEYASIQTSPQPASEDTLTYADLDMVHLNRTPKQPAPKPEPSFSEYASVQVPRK
T1 sequence (Q08722 whole entry, looked up, the tested form may be a part): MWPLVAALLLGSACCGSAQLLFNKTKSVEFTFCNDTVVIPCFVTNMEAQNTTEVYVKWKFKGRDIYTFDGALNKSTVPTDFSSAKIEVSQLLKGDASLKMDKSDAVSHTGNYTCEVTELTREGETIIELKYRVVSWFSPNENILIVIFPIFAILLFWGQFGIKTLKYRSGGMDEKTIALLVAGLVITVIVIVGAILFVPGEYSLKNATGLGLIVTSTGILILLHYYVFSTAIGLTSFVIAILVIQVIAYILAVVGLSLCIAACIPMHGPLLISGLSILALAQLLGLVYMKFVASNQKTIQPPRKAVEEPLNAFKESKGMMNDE
Chain of Atrial natriuretic peptide receptor 2 (Homo sapiens) (P20594 whole entry, looked up): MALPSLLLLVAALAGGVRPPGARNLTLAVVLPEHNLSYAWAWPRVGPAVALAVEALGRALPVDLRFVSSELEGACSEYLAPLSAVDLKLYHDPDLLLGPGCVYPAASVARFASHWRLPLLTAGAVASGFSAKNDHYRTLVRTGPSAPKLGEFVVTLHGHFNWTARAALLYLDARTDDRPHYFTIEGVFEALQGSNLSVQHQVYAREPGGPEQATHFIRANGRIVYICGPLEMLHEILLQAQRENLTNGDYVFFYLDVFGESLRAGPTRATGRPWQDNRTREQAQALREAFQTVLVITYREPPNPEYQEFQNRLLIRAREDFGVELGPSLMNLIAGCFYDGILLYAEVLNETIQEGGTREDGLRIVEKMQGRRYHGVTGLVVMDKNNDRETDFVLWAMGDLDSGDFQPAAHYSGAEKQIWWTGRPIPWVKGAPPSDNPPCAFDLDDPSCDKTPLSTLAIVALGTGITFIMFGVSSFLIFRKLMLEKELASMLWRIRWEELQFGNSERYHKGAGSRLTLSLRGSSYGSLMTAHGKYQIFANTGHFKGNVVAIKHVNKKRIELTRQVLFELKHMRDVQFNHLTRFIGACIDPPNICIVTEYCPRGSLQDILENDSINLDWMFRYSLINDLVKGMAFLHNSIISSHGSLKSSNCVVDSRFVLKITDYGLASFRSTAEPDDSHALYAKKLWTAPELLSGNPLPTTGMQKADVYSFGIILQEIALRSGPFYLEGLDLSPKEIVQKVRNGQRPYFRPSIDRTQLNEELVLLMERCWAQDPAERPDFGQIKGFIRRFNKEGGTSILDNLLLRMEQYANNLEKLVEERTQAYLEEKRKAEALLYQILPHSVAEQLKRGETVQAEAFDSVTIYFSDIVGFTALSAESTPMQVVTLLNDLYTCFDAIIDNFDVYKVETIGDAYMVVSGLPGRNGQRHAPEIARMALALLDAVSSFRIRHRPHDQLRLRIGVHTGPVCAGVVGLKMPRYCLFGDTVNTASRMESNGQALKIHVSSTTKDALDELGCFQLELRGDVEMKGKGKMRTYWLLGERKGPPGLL
Chain of Atrial natriuretic peptide receptor 1 (Homo sapiens) (P16066 whole entry, looked up): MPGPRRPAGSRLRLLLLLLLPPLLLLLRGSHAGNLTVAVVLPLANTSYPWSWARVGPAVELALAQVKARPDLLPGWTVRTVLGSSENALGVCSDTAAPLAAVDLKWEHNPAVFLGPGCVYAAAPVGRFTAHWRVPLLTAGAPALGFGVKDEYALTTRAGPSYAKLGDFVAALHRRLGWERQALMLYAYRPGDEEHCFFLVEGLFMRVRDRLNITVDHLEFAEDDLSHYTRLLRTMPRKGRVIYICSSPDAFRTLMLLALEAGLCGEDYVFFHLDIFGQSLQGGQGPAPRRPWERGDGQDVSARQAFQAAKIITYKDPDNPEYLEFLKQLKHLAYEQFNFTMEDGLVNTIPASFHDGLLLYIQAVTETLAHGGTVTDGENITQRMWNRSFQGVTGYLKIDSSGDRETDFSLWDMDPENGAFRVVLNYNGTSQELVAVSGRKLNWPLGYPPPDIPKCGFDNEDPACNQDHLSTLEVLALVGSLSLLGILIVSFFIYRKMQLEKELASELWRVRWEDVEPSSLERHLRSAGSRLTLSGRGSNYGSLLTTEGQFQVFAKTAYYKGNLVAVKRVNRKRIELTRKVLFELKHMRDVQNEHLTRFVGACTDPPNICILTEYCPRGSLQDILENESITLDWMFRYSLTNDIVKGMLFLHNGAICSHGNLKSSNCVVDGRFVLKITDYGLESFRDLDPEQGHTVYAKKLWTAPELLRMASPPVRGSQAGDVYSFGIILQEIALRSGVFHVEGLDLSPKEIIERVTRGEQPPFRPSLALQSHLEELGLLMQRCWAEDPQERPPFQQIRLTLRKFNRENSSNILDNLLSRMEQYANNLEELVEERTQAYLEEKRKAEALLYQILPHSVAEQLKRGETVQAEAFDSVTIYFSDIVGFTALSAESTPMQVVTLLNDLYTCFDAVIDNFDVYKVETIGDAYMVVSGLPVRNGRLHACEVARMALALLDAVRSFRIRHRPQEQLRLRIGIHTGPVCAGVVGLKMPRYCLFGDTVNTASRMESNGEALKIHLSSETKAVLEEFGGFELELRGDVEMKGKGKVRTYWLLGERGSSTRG
Chain of Parathyroid hormone/parathyroid hormone-related peptide receptor (Homo sapiens) (Q03431 whole entry, looked up): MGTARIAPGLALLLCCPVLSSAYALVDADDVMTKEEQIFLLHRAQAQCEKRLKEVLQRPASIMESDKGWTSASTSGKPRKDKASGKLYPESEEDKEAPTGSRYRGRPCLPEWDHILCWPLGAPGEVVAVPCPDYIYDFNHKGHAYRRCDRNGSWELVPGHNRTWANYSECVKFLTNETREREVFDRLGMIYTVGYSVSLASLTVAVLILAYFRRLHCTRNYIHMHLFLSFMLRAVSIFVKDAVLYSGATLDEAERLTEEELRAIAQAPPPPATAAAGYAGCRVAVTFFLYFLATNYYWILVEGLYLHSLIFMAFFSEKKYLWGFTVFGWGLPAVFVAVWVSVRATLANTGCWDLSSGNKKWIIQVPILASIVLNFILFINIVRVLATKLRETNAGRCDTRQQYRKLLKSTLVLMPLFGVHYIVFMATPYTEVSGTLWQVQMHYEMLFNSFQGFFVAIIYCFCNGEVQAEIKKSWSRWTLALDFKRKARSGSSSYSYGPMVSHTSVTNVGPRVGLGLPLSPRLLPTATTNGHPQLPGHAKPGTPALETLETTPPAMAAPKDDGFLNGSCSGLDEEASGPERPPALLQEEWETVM

Turning to `COc1cc2nc(N3CCN(C(=O)c4ccco4)CC3)nc(N)c2cc1OC`, the Potency result in assay [1], in [2], in assay [6], in assay [7] and in [8] was “inactive” in each case. Also, the Potency in [3] is 9.35 µM (active). For the same compound, the result in assay [4] and in [5] was inactive.
Regarding `COc1cc2c(c(OC)c1OC)-c1ccc(OC)c(=O)cc1[C@@H](NC(C)=O)CC2`, the Potency entry in assay [1], in [9], in assay [3], in [6] and in assay [7] was “inactive” each time. For the same compound, in assay [4], the result was inactive. The Potency in [8] is 7.5 nM (active) and 1.3 nM (active); in [10], 8.4 nM (active).
In the case of `CCOC(=O)c1ncn2c1CN(C)C(=O)c1cc(F)ccc1-2`, the Potency result in assay [1], in assay [9], in [2], in assay [3], in assay [6] and in assay [7] was “inactive” each time. Moreover, the Potency result in [8] and in assay [10] was “inactive” throughout. In addition, the result in assay [4] and in assay [5] was inactive.
For the compound `CC(C)Cc1ccc(C(C)C(=O)O)cc1` (configuration not stated), the Potency result in assay [1], in [9], in [2], in assay [3], in [6] and in [7] was “inactive” in each case. Further, the Potency entry in assay [8] and in assay [10] was “inactive” each time. Also, the result in assay [4] and in assay [5] was inactive.
`CN(C)CCOC(c1ccccc1)c1ccccc1`: the Potency entry in assay [1], in assay [9], in [2], in [3], in [7] and in assay [10] was “inactive” in each case. The result in assay [4], in [5] and in [6] was inactive.
Take `CN(C)C(=O)C(CCN1CCC(O)(c2ccc(Cl)cc2)CC1)(c1ccccc1)c1ccccc1`: the Potency in assay [1] is 26.1 µM (active). The Potency result in assay [9], in assay [3], in assay [6] and in assay [7] was “inactive” in each case. The outcome in assay [4] and in assay [5] was inactive.
Take `Nc1ccn([C@H]2CC[C@@H](CO)O2)c(=O)n1`: the Potency result in assay [1], in assay [9], in assay [2], in assay [3], in [6] and in assay [7] was “inactive” in each case. Moreover, the Potency result in assay [8] and in assay [10] was “inactive” in each case. For the same compound, the result in assay [4] and in [5] was inactive.
On to `O=C(Nc1ccc([N+](=O)[O-])cc1Cl)c1cc(Cl)ccc1O`, for which the Potency was 0.464 µM (active) in assay [1]; 0.953 µM (active) in assay [9]; 1.31 µM (active) in [2]; “inactive and 1.48 µM (active)” in [3]; 1.46 µM (active) and 1.18 µM (active) in assay [10]. For the same compound, the outcome in [4] and in assay [5] was inactive. Further, the Potency result in assay [6], in assay [7] and in assay [8] was “inactive” each time.
As for `NS(=O)(=O)c1cc2c(cc1Cl)NCNS2(=O)=O`, the Potency result in assay [1], in [9], in assay [2], in assay [3], in assay [6] and in assay [7] was “inactive” in each case. Moreover, the Potency entry in assay [8] and in [10] was “inactive” throughout. Also, the outcome in assay [4] and in assay [5] was inactive.
With `O=C(c1ccc(OCCN2CCCCC2)cc1)c1c(-c2ccc(O)cc2)sc2cc(O)ccc12`, the Potency result in [1], in assay [9], in assay [2], in assay [3], in assay [7] and in assay [8] was “inactive” in each case. Moreover, in assay [4], the outcome was inactive.
For `CCCCc1oc2ccccc2c1C(=O)c1cc(I)c(OCCN(CC)CC)c(I)c1`, the Potency result in [1], in assay [9], in assay [2], in [6], in [7] and in [8] was “inactive” in each case. For the same compound, the Potency is 29.6 µM (active) and inactive in [3]; 5900 nM (active) in [10]. For the same compound, the result in assay [4] and in assay [5] was inactive.
Consider `CC(CCc1ccc(O)cc1)NCCc1ccc(O)c(O)c1` (configuration not stated), for which the Potency entry in assay [1], in assay [9], in [2], in assay [3], in assay [6] and in assay [7] was “inactive” throughout. In addition, the Potency result in assay [8] and in assay [10] was “inactive” throughout. Besides, the outcome in assay [4] and in assay [5] was inactive.
As for `COc1ccccc1OCC(O)CN1CCN(CC(=O)Nc2c(C)cccc2C)CC1` (configuration not stated), the Potency result in assay [1], in assay [9], in assay [2], in assay [3], in [6] and in assay [7] was “inactive” each time. Besides, the Potency result in assay [8] and in assay [10] was “inactive” in each case. The outcome in [4] and in assay [5] was inactive.
As to `Cc1cn([C@H]2C=C[C@@H](CO)O2)c(=O)[nH]c1=O`, the Potency entry in [1], in [9], in assay [2], in [3], in assay [6] and in assay [7] was “inactive” each time. In addition, in [8], the Potency entry was “inactive”. Further, the outcome in [4] and in assay [5] was inactive.
Turning to `COc1ccc(C2CNC(=O)C2)cc1OC1CCCC1` (configuration not stated), the Potency result in assay [1], in assay [9], in assay [2], in [3], in assay [6] and in assay [7] was “inactive” in each case. Besides, the Potency entry in [8] and in assay [10] was “inactive” in each case. For the same compound, the result in assay [4] and in assay [5] was inactive.
Take `CC(C)NCC(O)COc1ccc(CCOCC2CC2)cc1` (configuration not stated): the Potency entry in [1], in [9], in assay [2], in assay [3], in assay [6] and in assay [7] was “inactive” each time. The Potency result in assay [8] and in assay [10] was “inactive” in each case. In addition, the outcome in [4] and in [5] was inactive.
Consider `N[C@@H](Cc1c[nH]c2ccc(O)cc12)C(=O)O`, for which the Potency entry in assay [1], in assay [9], in assay [2], in assay [3], in [6] and in assay [7] was “inactive” in each case. For the same compound, the Potency result in assay [8] and in [10] was “inactive” each time. Moreover, the outcome in assay [4] and in assay [5] was inactive.
In the case of `CN1CCN2c3ccccc3Cc3ccccc3C2C1` (configuration not stated), the Potency entry in assay [1], in assay [9], in assay [2], in assay [3], in assay [6] and in assay [7] was “inactive” in each case. Also, the Potency result in assay [8] and in assay [10] was “inactive” throughout. The result in assay [4] and in assay [5] was inactive.
With `Cc1cc(C(C)(C)C)cc(C)c1CC1=NCCN1`, the Potency entry in assay [1], in [9], in assay [2], in [3], in assay [6] and in [7] was “inactive” each time. Also, the Potency entry in assay [8] and in assay [10] was “inactive” throughout. Besides, the result in [4] and in assay [5] was inactive.
Regarding `COc1ccc2[nH]cc(CCNC(C)=O)c2c1`, the Potency result in assay [1], in [9], in assay [2], in assay [3], in assay [6] and in assay [7] was “inactive” each time. In addition, the Potency entry in [8] and in [10] was “inactive” each time. Besides, the outcome in [4] and in [5] was inactive.
As for `Cc1ccc(C(=O)Nc2ccc(S(=O)(=O)O)c3cc(S(=O)(=O)O)cc(S(=O)(=O)O)c23)cc1NC(=O)c1cccc(NC(=O)Nc2cccc(C(=O)Nc3cc(C(=O)Nc4ccc(S(=O)(=O)O)c5cc(S(=O)(=O)O)cc(S(=O)(=O)O)c45)ccc3C)c2)c1`, the Potency entry in assay [1], in assay [9], in assay [2], in assay [3], in assay [6] and in assay [7] was “inactive” in each case. Besides, the Potency entry in assay [8] and in assay [10] was “inactive” throughout. Moreover, the outcome in [4] was inactive.

The values above are taken from PubChem BioAssay (NCATS).
